Assay results published in PubChem BioAssay (NCATS).
Results filed as inconclusive are left out. Activity calls are given as the source filed them. The call rests on the fitted dose curve; in most records, active means well fitted curve in the direction sought with a large enough effect; inconclusive means small, poorly fitted or top-dose-only effect, or another doubt; inactive means no such curve, though single readings can be large; an effect the other way counts as inactive or inconclusive. Starred links: 1 amine or outer side, 2 acyl side, 3 side chain; linkers in the order of their positions; H or OH if unused. Positions of bridges follow the written chain, without caps; N, C: chain ends. Non-standard residues stand in square brackets, D forms with d. Residues, ends and D or L forms follow the SMILES beside them. Chains are numbered I, II in the order given. ξ: configuration not given here. *: point of attachment. Actinocin(9to1) = Cc1c2oc3c(C)ccc(C(=O)[*:1])c3nc-2c(C(=O)[*:2])c(N)c1=O; Octanoyl(6-Me) = CCC(C)CCCCC(=O)*; ξThr(3R) = C[C@@H](O)C(N)C(=O)O; NMeV = CN[CH](C(=O)O)C(C)C; dDab = NCC[C@@H](N)C(=O)O; Dab = NCC[C@H](N)C(=O)O; Sar = CNCC(=O)O

Tests used:
[1] = qHTS of pediatric cancer cell lines to identify multiple opportunities for drug repurposing: Primary screen for A673 cells (AID 1347092); further: nearly all actives have a fitted effect of over 45% in size
Procedure, shortened: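 Luminescence from CellTiter-Glo, taken after 15 min at room temperature, served as the proxy for metabolically active cells following 48 h treatment. Both potency and efficacy were taken from curves fitted to the titration data.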

[2] = qHTS of pediatric cancer cell lines to identify multiple opportunities for drug repurposing: Primary screen for SK-N-MC cells (AID 1347093)
Procedure, shortened: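 Metabolically active cells were quantified by ATP-dependent luminescence (CellTiter-Glo, 15 min at room temperature) following 48 h treatment. Cells had been plated at 500-1,000 per well and settled for 5 h beforehand.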

[3] = qHTS of pediatric cancer cell lines to identify multiple opportunities for drug repurposing: Primary screen for BT-37 cells (AID 1347094)
Procedure, shortened: (§1)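 Cells plated at 500-1,000/well in growth medium, compounds added after 5 h. MIPE tested at 11 points (from 0.78 nM), NPC at 8 points (from 0.59 nM). CellTiter-Glo luminescence after 48 h; concentration-response curves from primary screen.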

[4] = qHTS of pediatric cancer cell lines to identify multiple opportunities for drug repurposing: Primary screen for NB-EBc1 cells (AID 1347095)
Procedure, shortened: as §1

[5] = qHTS of pediatric cancer cell lines to identify multiple opportunities for drug repurposing: Primary screen for U-2 OS cells (AID 1347096); further: nearly all actives have a fitted effect of over 50% in size
Procedure, shortened: (§2)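 Viability after 48 h compound treatment at 37C, 500-1,000 cells/well, read as ATP luminescence with CellTiter-Glo. Primary screens used 11-point (MIPE, 0.78 nM-46 µM) or 8-point (NPC, 0.59 nM-46 µM) final concentrations; follow-up screens used 11-point dilutions.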

[6] = qHTS of pediatric cancer cell lines to identify multiple opportunities for drug repurposing: Primary screen for SK-N-SH cells (AID 1347098); further: nearly all actives have a fitted effect of over 65% in size
Procedure, shortened: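 Cells (500-1,000/well) rested 5 h, then received compounds for 48 h; metabolically active cells were measured by CellTiter-Glo luminescence. Final concentrations spanned up to 46 µM (MIPE, 11-point) or 0.59 nM-46 µM (NPC, 8-point) in primary screens, 11-point in follow-ups.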

[7] = qHTS of pediatric cancer cell lines to identify multiple opportunities for drug repurposing: Primary screen for LAN-5 cells (AID 1347100)
Procedure, shortened: as §2

[8] = qHTS of pediatric cancer cell lines to identify multiple opportunities for drug repurposing: Primary screen for NB1643 cells (AID 1347099); further: nearly all actives have a fitted effect of over 50% in size
Procedure, shortened: as §1

[9] = qHTS of pediatric cancer cell lines to identify multiple opportunities for drug repurposing: Primary screen for Saos-2 cells (AID 1347097); further: nearly all actives have a fitted effect of over 40% in size
Procedure, shortened: as §1

Measured: Potency
Potency means the concentration at half of the fitted maximal effect.

CC(=O)OCC(=O)[C@@]1(O)CC[C@H]2[C@@H]3CCC4=CC(=O)CC[C@]4(C)[C@@H]3C(=O)C[C@@]21C
not listed: [8] | [9]
inactive: all other assays above

C=CC(=O)Nc1ccc2ncnc(Nc3ccc(OCc4cccc(F)c4)c(Cl)c3)c2c1
active: [1] 0.001 µM | [2] 0.0166 µM | [3] 0.0153 µM | [4] 0.0526 µM | [5] 5.9 µM | [6] 0.171 µM | [8] 0.0743 µM

CC(C)(C)c1nc2c3cc[nH]c(=O)c3c3cc(F)ccc3c2[nH]1
active: [2] 1.18 µM | [6] 9.61 µM | [7] 2.35 µM
inactive: [3] | [4] | [5]

N#Cc1ccc(COC[C@H]2O[C@@H](n3c(NCc4ccc(Cl)c(Cl)c4)nc4c(N)ncnc43)[C@@H](O)[C@@H]2O)cc1
inactive: [5] | [9]
active: [1] 7.43 µM | [2] 20.9 µM | [6] 19.2 µM | [8] 18.7 µM

c1ccc2c(Oc3nc(Nc4ccc(N5CCOCC5)cc4)c4ncn(C5CCCCC5)c4n3)cccc2c1
active: [2] 11.8 µM
not listed: [1] | [4]
inactive: all other assays above

COc1cc(C[C@@H](CO)[C@H](CO)Cc2ccc(O)c(OC)c2)ccc1O
active: [1] 0.187 µM | [2] 0.209 µM | [3] 3.85 µM | [9] 5.9 µM | [6] 1.71 µM | [8] 0.59 µM | [7] 2.35 µM

C=CC(=O)Nc1cc(NC(=O)c2ccc(C)c(NC(=O)c3ccno3)c2)cc(C(F)(F)F)c1
active: [1] 14.8 µM | [2] 10.5 µM | [3] 27.3 µM | [6] 24.1 µM | [8] 18.7 µM | [7] 16.6 µM

COC(=O)C1C2CC3c4[nH]c5cc(OC)ccc5c4CCN3CC2CC(OC(=O)c2cc(OC)c(OC)c(OC)c2)C1OC (stereo not given)
active: [2] 3.72 µM | [9] 18.7 µM
inactive: [7]

O=C(O)CCCCC(CCSCc1ccccc1)SCc1ccccc1 (stereo not given)
inactive: [3] | [4] | [5]
active: [2] 9.35 µM | [8] 10.5 µM

C[C@@H](NCc1cc2ccccc2[nH]1)c1cccc2ccccc12
not listed: [2] | [4]
inactive: all other assays above

N#CC(=C(O)c1ccc(Cl)cc1Cl)c1nc2cc(Cl)ccc2c(=O)[nH]1
inactive: [1] | [3] | [5] | [6] | [7]
active: [8] 20.9 µM

CCc1cc(C(C)=NOCc2ccc(C3CCCCC3)c(C(F)(F)F)c2)ccc1CN1CC(C(=O)O)C1
active: [1] 1.48 µM | [2] 0.0372 µM | [4] 20.9 µM | [8] 2.64 µM
inactive: [5]

N#Cc1c(C2CCNCC2)cc(-c2c(O)cccc2OCC2CC2)nc1N
inactive: [5]
active: [1] 18.7 µM | [2] 1.05 µM | [4] 18.7 µM | [6] 21.5 µM

Cc1noc(-c2ccc(CSCCC(=O)O)cc2)c1NC(=O)OC(C)c1ccccc1Cl (stereo not given)
not listed: [2] | [4] | [8]
inactive: all other assays above

O=C(c1ccc(F)cc1)N1CCC[C@H](c2nc(-c3ccc(F)cc3)no2)C1
active: [6] 13.6 µM
not listed: [4] | [9]
inactive: all other assays above

Cc1c2oc3c(C)ccc(C(=O)NC4C(=O)NC(C(C)C)C(=O)N5CCCC5C(=O)N(C)CC(=O)N(C)C(C(C)C)C(=O)OC4C)c3nc-2c(C(=O)NC2C(=O)NC(C(C)C)C(=O)N3CCCC3C(=O)N(C)CC(=O)N(C)C(C(C)C)C(=O)OC2C)c(N)c1=O (stereo not given) (I: TVP[Sar][NMeV] / II: TVP[Sar][NMeV]; ester I:1-I:C, II:1-II:C; linker I:N-II:N via Actinocin(9to1); configuration not given here)
active: [2] 0.001 µM | [3] 0.001 µM | [5] 0.001 µM | [9] 0.001 µM | [6] 0.001 µM
inactive: [4]

CC(C)n1cnc2c(NCCc3ccc(O)cc3)nc(-c3csc4ccccc34)nc21
inactive: [5]
active: [1] 1.18 µM | [2] 3.32 µM | [9] 14.8 µM | [6] 4.29 µM

NC(=O)c1ncn([C@@H]2O[C@H](CO)[C@@H](O)[C@@H]2O)c1N
not listed: [2] | [8] | [9]
inactive: all other assays above

CCCCCCCN(CC)CCCC(O)c1ccc(NS(C)(=O)=O)cc1 (stereo not given)
inactive: [2] | [3] | [5] | [6] | [8]

CCCCCN=C(N)NN=Cc1c[nH]c2ccc(OC)cc12
active: [1] 9.35 µM | [2] 3.72 µM
inactive: [6]

O=C(NCc1ccccc1)[C@H](Cc1ccccc1)NC(=O)[C@@H]1O[C@@H]1C(=O)NCCc1ccc(O)cc1
inactive: [4] | [5] | [7]
active: [1] 1.18 µM | [2] 23.5 µM | [9] 23.5 µM | [6] 21.5 µM

N#CC(=Cc1ccc(O)c(O)c1)C(=O)NCc1ccccc1
active: [2] 14.8 µM | [4] 23.5 µM
inactive: [5]

OCCNC1CCCc2c1[nH]c1ccc(-c3ccccc3)cc21 (stereo not given)
inactive: [8]
active: [1] 23.5 µM | [3] 24.3 µM | [9] 18.7 µM | [7] 26.4 µM

C[C@H](NC(=O)Cc1cc(F)cc(F)c1)C(=O)N[C@H](C(=O)OC(C)(C)C)c1ccccc1
active: [2] 14.8 µM
inactive: [3] | [5] | [9] | [7]

C[C@@H]1[C@H](C)CC[C@]2(C(=O)O)CC[C@]3(C)C(=CC[C@@H]4[C@@]5(C)C[C@@H](O)[C@H](O)[C@@](C)(CO)[C@H]5CC[C@]43C)[C@@H]12
not listed: [4] | [9]
inactive: all other assays above

Cc1cnn(C)c1C(=O)Nc1cc(Nc2ccc3c(C=Cc4ccccn4)n[nH]c3c2)ccc1F
active: [1] 14.8 µM | [3] 24.3 µM | [9] 20.9 µM | [8] 14.8 µM | [7] 14.8 µM

O=C(O)c1ccc(Nc2ncc3c(n2)-c2ccc(Cl)cc2C(c2c(F)cccc2F)=NC3)cc1
active: [1] 4.69 µM | [2] 0.662 µM | [4] 0.0662 µM | [7] 0.0296 µM
inactive: [5]

CC1(C)O[C@@H]2C[C@H]3[C@@H]4CCC5=CC(=O)C=C[C@]5(C)[C@@H]4[C@@H](O)C[C@]3(C)[C@]2(C(=O)CO)O1
active: [2] 29.6 µM
inactive: [1] | [3] | [5] | [6] | [7]

Cc1coc2c1C(=O)C(=O)c1c-2ccc2c(C)cccc12
not listed: [3] | [4] | [9]
inactive: all other assays above

Cc1cnc(NC(=O)Nc2cc(Br)c(C)cc2OC[C@@H]2CNCCO2)cn1
inactive: [6]
active: [2] 0.166 µM | [4] 1.05 µM | [7] 1.87 µM

CCCCCCCCCCCCc1ccc(S(=O)(=O)Nc2nncs2)cc1
inactive: [1] | [3] | [5] | [8] | [7]

NC(=O)c1cccc(-c2cccc(OC(=O)NC3CCCCC3)c2)c1
not listed: [1] | [9]
inactive: all other assays above

OC[C@@H](O)[C@@H](O)[C@H](O)[C@@H](O)CO
not listed: [4] | [8] | [9]
inactive: all other assays above

Cc1cncc2cccc(S(=O)(=O)N3CCCN(C(=O)CN)C[C@@H]3C)c12
active: [1] 14.8 µM | [7] 1.48 µM
inactive: [3] | [5] | [8]

CCC(C)CCCCC(=O)N[C@@H](CCN)C(=O)NC(C(=O)N[C@H](CCN)C(=O)N[C@@H]1CCNC(=O)C([C@@H](C)O)NC(=O)[C@@H](CCN)NC(=O)[C@@H](CCN)NC(=O)[C@@H](CC(C)C)NC(=O)[C@H](Cc2ccccc2)NC(=O)[C@H](CCN)NC1=O)[C@@H](C)O (stereo partly drawn) ({Octanoyl(6-Me)}-[Dab][ξThr(3R)][dDab][dDab][Dab]F[dL][dDab][dDab][ξThr(3R)]; lactam 4-C)
not listed: [4] | [8] | [9]
inactive: all other assays above

CC(O)(C#Cc1ccc2c(c1)N(c1nc(N)ncc1Cl)CC2)c1nccs1 (stereo not given)
active: [1] 5.9 µM | [2] 2.35 µM | [6] 21.5 µM
inactive: [5]

CCOc1cc2ncc(C#N)c(Nc3ccc(OCc4ccccn4)c(Cl)c3)c2cc1NC(=O)C=CCN(C)C
active: [1] 0.0743 µM | [2] 0.105 µM | [3] 1.09 µM | [9] 1.18 µM | [6] 0.121 µM | [8] 0.59 µM | [7] 1.48 µM

Cc1ccc(-n2[nH]c(C)c(N=Nc3cccc(-c4cccc(C(=O)O)c4)c3O)c2=O)cc1C
active: [1] 13.3 µM | [2] 14.8 µM | [3] 19.5 µM | [9] 13.3 µM

CCOC(=O)[C@@H](N)Cc1ccc(-c2cc(O[C@H](c3ccc(Cl)cc3-n3ccc(C)n3)C(F)(F)F)nc(N)n2)cc1
active: [2] 16.6 µM | [3] 27.3 µM | [9] 18.7 µM
inactive: [6]

c1ccc(CNc2nc(NCc3ccccc3)c3ccccc3n2)cc1
active: [1] 4.69 µM | [2] 11.8 µM | [4] 23.5 µM | [6] 6.81 µM | [8] 18.7 µM | [7] 20.9 µM

C[C@]12CCC(=O)C=C1[C@@H]1CC1[C@H]1[C@H]3[C@@H]4C[C@H]4[C@@]4(CCC(=O)O4)[C@@]3(C)CC[C@H]12 (stereo not given in full)
not listed: [2] | [7] | [8]
inactive: all other assays above

NC(=NCCCCCCN=C(N)N=C(N)Nc1ccc(Cl)cc1)N=C(N)Nc1ccc(Cl)cc1
inactive: [5]
active: [1] 2.96 µM | [2] 2.09 µM | [4] 26.4 µM | [9] 18.7 µM | [6] 21.5 µM | [8] 5.26 µM
